Data from PubChem BioAssay (EPA / NIEHS).
“And” between values parts separate entries of the source, which are not always exact repeats. Equal values may be shown once. The source made the active and inactive calls. The calls were made as follows: active = hit-call score of the fitted dose curve at least 0.9, where 1 is the maximum; inactive = score below 0.9.

What was measured:
Settings in all cases: mRNA level, 48 h; actives raise or lower the signal
[1] = read-out: Early growth response protein 1 (EGR1) transcription factor, EGR1 (gene 1958); test: LTEA_HepaRG_EGR1: Life Technologies and Expression Analysis (LTEA) Assay for Early growth response protein 1 (EGR1) transcription factor using HepaRG (AID 2283490)
Summary of the method: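 Differentiated HepaRG cells in serum-free induction medium exposed 48 hours, duplicate, to 8 half-log concentrations up to 100 uM in 0.5% DMSO. EGR1 mRNA measured by TaqMan qRT-PCR, normalized to ACTB, GAPDH, POLR2A; bidirectional fit versus DMSO.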

[2] = read-out: Ezrin (EZR), EZR (gene 7430); test: LTEA_HepaRG_EZR: Life Technologies and Expression Analysis (LTEA) Assay for Ezrin (EZR) using HepaRG (AID 2283491)
Summary of the method: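 Gain or loss of EZR mRNA is scored relative to 0.5% DMSO in human HepaRG cultures treated 48 h with test chemicals in duplicate, eight half-log concentrations from 100 uM.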

[3] = read-out: Cytochrome P450 3A7 (Homo sapiens) (UniProt P24462); test: LTEA_HepaRG_CYP3A7: Life Technologies and Expression Analysis (LTEA) Assay for CYP3A7 using HepaRG (AID 2283492)
Summary of the method: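 qRT-PCR of CYP3A7 in HepaRG lysates after 48 h treatment; concentration-response (8 points, max 100 uM) analysed bidirectionally relative to 0.5% DMSO controls.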

[4] = read-out: CYP3A5 (gene 1577); test: LTEA_HepaRG_CYP3A5: Life Technologies and Expression Analysis (LTEA) Assay for CYP3A5 using HepaRG (AID 2283493)
Summary of the method: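 HepaRG plated 48 h, switched to serum-free induction medium, chemicals added 48 h (max 100 uM, half-log, 0.5% DMSO). RNA isolated; CYP3A5 by TaqMan qRT-PCR. Gain/loss vs DMSO.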

[5] = read-out: Fatty Acid-Binding Protein 1 (FABP1), FABP1 (gene 2168); test: LTEA_HepaRG_FABP1: Life Technologies and Expression Analysis (LTEA) Assay for Fatty Acid-Binding Protein 1 (FABP1) using HepaRG (AID 2283494)
Summary of the method: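 Differentiated human HepaRG cells exposed 48 h in serum-free induction medium to eight half-log concentrations up to 100 uM (0.5% DMSO), duplicate. FABP1 mRNA by qRT-PCR, normalised to ACTB, GAPDH, POLR2A; bidirectional fitting against DMSO.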

[6] = read-out: Cytochrome P450 4A22 (Homo sapiens) (UniProt Q5TCH4); test: LTEA_HepaRG_CYP4A22: Life Technologies and Expression Analysis (LTEA) Assay for Cytochrome P450 4A22 (CYP4A22) using HepaRG (AID 2283495)
Summary of the method: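 Concentration-response (8 points, max 100 uM, 0.5% DMSO) in human HepaRG liver cells after 48 h exposure. CYP4A22 mRNA by TaqMan qRT-PCR with housekeeping-gene normalization.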

[7] = read-out: Cytochrome P450 7A1 (Homo sapiens) (UniProt P22680); test: LTEA_HepaRG_CYP7A1: Life Technologies and Expression Analysis (LTEA) Assay for Cytochrome P450 7A1 (CYP7A1) using HepaRG (AID 2283496)
Summary of the method: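 HepaRG cells plated 48 h, then switched to serum-free induction medium and exposed in duplicate for 48 h to 8-point half-log series from 100 uM in 0.5% DMSO. CYP7A1 mRNA by qRT-PCR (TaqMan), normalized to ACTB/GAPDH/POLR2A; bidirectional fit versus DMSO.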

[8] = read-out: Glutathione S-Transferase (GSTA2), GSTA2 (gene 2939); test: LTEA_HepaRG_GSTA2: Life Technologies and Expression Analysis (LTEA) Assay for Glutathione S-Transferase (GSTA2) using HepaRG (AID 2283497)
Summary of the method: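 Differentiated human HepaRG cells were exposed in duplicate for 48 h in serum-free induction medium, 8 points from 100 uM top in half-log steps, 0.5% DMSO. GSTA2 mRNA was measured by TaqMan qRT-PCR, normalized to ACTB, GAPDH and POLR2A; bidirectional fit versus DMSO.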

[9] = read-out: Glutamate-cysteine ligase catalytic (GCLC), GCLC (gene 2729); test: LTEA_HepaRG_GCLC: Life Technologies and Expression Analysis (LTEA) Assay for Glutamate-cysteine ligase catalytic (GCLC) using HepaRG (AID 2283498)
Summary of the method: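 Differentiated HepaRG cells exposed 48 h in serum-free induction medium, eight-point half-log series topping at 100 uM in 0.5% DMSO, duplicates. GCLC mRNA by qRT-PCR normalized to ACTB, GAPDH and POLR2A, fitted bidirectionally versus DMSO.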

[10] = read-out: growth arrest and DNA damage 45 (GADD45G), GADD45G (gene 10912); test: LTEA_HepaRG_GADD45G: Life Technologies and Expression Analysis (LTEA) Assay for growth arrest and DNA damage 45 (GADD45G) using HepaRG (AID 2283499)
Summary of the method: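 Concentration-response in HepaRG: 48 h dosing, 0.5% DMSO, highest level 100 uM. GADD45G expression by qRT-PCR, normalised to endogenous controls; bidirectional fit to DMSO.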

[11] = read-out: Glutamate-cysteine ligase regulatory (GCLM), GCLM (gene 2730); test: LTEA_HepaRG_GCLM: Life Technologies and Expression Analysis (LTEA) Assay for Glutamate-cysteine ligase regulatory (GCLM) using HepaRG (AID 2283500)
Summary of the method: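 Cells were plated, cultured 48 h, switched to serum-free induction medium, then dosed in duplicate for 48 h at eight half-log concentrations up to 100 uM. RNA was then profiled by qRT-PCR; gain or loss versus DMSO was fitted.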

[12] = read-out: Glutathione S-transferase M3 (GSTM3), GSTM3 (gene 2947); test: LTEA_HepaRG_GSTM3: Life Technologies and Expression Analysis (LTEA) Assay for Glutathione S-transferase M3 (GSTM3) using HepaRG (AID 2283501)
Summary of the method: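 Expression of GSTM3 is determined by qRT-PCR in human liver HepaRG cells treated 48 h with an 8-point half-log range from 100 uM in 0.5% DMSO.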

[13] = read-out: Heat shock 70 kDa protein 1 (HSPA1A), gene 3303; test: LTEA_HepaRG_HSPA1A: Life Technologies and Expression Analysis (LTEA) Assay for Heat shock 70 kDa protein 1 (HSPA1A) using HepaRG (AID 2283502)
Summary of the method: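 Readout is HSPA1A transcript level by microfluidic qRT-PCR, normalized to three housekeeping genes and analysed for gain or loss of signal relative to 0.5% DMSO. Human HepaRG cultures received test chemicals for 48 h at up to 100 uM.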

[14] = read-out: Hypoxia-inducible factor 1-alpha (Homo sapiens) (UniProt Q16665); test: LTEA_HepaRG_HIF1A: Life Technologies and Expression Analysis (LTEA) Assay for Hypoxia-inducible factor 1 (HIF1A) Trancription factor using HepaRG (AID 2283503)
Summary of the method: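 Differentiated HepaRG cells in serum-free induction medium exposed 48 h, in duplicate, to 8-point half-log series from 100 uM in 0.5% DMSO. HIF1A mRNA measured by TaqMan qRT-PCR, normalized to ACTB/GAPDH/POLR2A, fitted bidirectionally versus DMSO.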

[15] = read-out: 3-Hydroxy-3-Methylglutaryl-CoA Synthase 2 (HMGCS2), HMGCS2 (gene 3158); test: LTEA_HepaRG_HMGCS2: Life Technologies and Expression Analysis (LTEA) Assay for 3-Hydroxy-3-Methylglutaryl-CoA Synthase 2 (HMGCS2) using HepaRG (AID 2283504)
Summary of the method: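 This steatosis marker was read as HMGCS2 mRNA change in HepaRG cells treated 48 h with up to 100 uM chemical. Normalisation used housekeeping genes; activity in either direction was fitted relative to 0.5% DMSO vehicle.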

[16] = read-out: HGF (gene 3082); test: LTEA_HepaRG_HGF: Life Technologies and Expression Analysis (LTEA) Assay for Hepatocyte Growth Facto (HGF) using HepaRG (AID 2283505)
Summary of the method: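 Using HepaRG monolayers kept in 0.5% DMSO, chemicals were tested in duplicate over eight half-log concentrations from 100 uM for 48 h. Endpoint: HGF mRNA change relative to DMSO, normalized to ACTB/GAPDH/POLR2A.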

[17] = read-out: Insulin Like Growth Factor 1 (IGF1), IGF1 (gene 3479); test: LTEA_HepaRG_IGF1: Life Technologies and Expression Analysis (LTEA) Assay for Insulin Like Growth Factor 1 (IGF1) using HepaRG (AID 2283506)
Summary of the method: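 HepaRG, plated 48 h, then switched to serum-free induction media; test chemical 8-pt half-log from 100 uM (0.5% DMSO), duplicate, 48 h. Lysis in RLT, TaqMan qRT-PCR, norm. ACTB/GAPDH/POLR2A. Bidirectional fit vs DMSO.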

[18] = read-out: Intercellular Adhesion Molecule 1 (ICAM1), ICAM1 (gene 3383); test: LTEA_HepaRG_ICAM1: Life Technologies and Expression Analysis (LTEA) Assay for Intercellular Adhesion Molecule 1 (ICAM1) using HepaRG (AID 2283507)
Summary of the method: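 Using the human liver line HepaRG, compounds are tested in duplicate over 48 h at concentrations up to 100 uM. Expression is determined by TaqMan qRT-PCR, normalized to endogenous controls, and analysed relative to 0.5% DMSO vehicle.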

[19] = read-out: Insulin-like growth factor-binding protein 1 (IGFBP1), IGFBP1 (gene 3484); test: LTEA_HepaRG_IGFBP1: Life Technologies and Expression Analysis (LTEA) Assay for Insulin-like growth factor-binding protein 1 (IGFBP1) using HepaRG (AID 2283508)
Summary of the method: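 HepaRG, 48 h, 8 conc. (max 100 uM, half-log), duplicates, 0.5% DMSO. Readout: TaqMan qRT-PCR, ACTB/GAPDH/POLR2A normalisation. Fit: bidirectional vs DMSO.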

[20] = read-out: Interleukin 6 (IL6), IL6 (gene 3569); test: LTEA_HepaRG_IL6: Life Technologies and Expression Analysis (LTEA) Assay for Interleukin 6 (IL6) using HepaRG (AID 2283509)
Summary of the method: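 HepaRG cells exposed in duplicate for 48 h to eight half-log concentrations, top 100 uM, in 0.5% DMSO serum-free induction medium. mRNA measured by qRT-PCR, normalized to ACTB, GAPDH and POLR2A. Bidirectional fit versus DMSO.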

Measured: AC50

Chain of Cytochrome P450 3A7 (Homo sapiens) (P24462 whole entry, looked up): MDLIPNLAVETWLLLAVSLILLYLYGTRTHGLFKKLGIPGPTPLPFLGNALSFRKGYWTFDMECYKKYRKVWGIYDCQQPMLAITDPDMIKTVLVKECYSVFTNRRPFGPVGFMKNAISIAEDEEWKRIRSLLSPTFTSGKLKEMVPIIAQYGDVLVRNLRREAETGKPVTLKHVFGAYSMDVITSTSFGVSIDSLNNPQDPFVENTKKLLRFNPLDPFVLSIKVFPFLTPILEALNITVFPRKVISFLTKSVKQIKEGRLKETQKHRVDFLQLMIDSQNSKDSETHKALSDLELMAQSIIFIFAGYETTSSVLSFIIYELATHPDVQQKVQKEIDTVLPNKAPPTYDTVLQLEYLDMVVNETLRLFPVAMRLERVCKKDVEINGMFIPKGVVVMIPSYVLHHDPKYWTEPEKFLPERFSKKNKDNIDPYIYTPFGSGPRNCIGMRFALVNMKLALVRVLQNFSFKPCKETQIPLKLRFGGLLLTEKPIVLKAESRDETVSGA
Chain of Hypoxia-inducible factor 1-alpha (Homo sapiens) (Q16665 whole entry, looked up): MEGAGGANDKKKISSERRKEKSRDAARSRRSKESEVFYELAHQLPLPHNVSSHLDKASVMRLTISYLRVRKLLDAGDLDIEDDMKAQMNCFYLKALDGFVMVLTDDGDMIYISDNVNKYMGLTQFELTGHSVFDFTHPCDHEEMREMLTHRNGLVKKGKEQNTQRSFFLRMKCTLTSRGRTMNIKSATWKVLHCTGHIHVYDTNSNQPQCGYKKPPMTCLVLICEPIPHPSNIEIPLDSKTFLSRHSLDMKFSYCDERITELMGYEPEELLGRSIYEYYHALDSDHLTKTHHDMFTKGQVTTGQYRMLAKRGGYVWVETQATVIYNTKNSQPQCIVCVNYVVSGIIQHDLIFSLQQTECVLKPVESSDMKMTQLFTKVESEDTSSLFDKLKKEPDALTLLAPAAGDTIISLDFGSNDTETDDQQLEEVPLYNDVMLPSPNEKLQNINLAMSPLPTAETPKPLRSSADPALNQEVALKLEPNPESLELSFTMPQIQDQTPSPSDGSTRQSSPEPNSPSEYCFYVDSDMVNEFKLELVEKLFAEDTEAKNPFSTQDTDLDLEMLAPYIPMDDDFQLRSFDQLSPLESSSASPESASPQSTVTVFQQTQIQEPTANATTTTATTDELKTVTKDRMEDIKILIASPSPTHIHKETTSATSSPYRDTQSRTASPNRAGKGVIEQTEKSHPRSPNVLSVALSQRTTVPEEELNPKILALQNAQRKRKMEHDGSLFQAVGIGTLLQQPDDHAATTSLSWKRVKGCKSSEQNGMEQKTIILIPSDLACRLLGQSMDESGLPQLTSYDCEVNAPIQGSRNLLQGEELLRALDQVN

CC(C)OC(=O)Nc1cccc(Cl)c1
inactive: [1] | [2] | [3] | [4] | [5] | [6] | [7] | [8] | [9] | [10] | [11] | [12] | [13] | [14] | [15] | [16] | [17] | [18] | [19] | [20]

CCOC1Oc2ccc(OS(C)(=O)=O)cc2C1(C)C (stereo not drawn)
inactive: [1] | [3] | [9] | [12] | [13] | [14] | [16] | [18]
active: [2] 78.8 µM | [4] 75.2 µM | [5] 63.7 µM | [6] 62.6 µM | [7] 85.6 µM | [8] 82 µM | [10] 78.3 µM | [11] 81.8 µM | [15] 79.4 µM | [17] 62.3 µM | [19] 79.4 µM | [20] 89.4 µM

CCCN(CCC)c1c([N+](=O)[O-])cc(C(F)(F)F)cc1[N+](=O)[O-]
inactive: [1] | [2] | [3] | [4] | [5] | [6] | [7] | [8] | [9] | [10] | [11] | [12] | [13] | [14] | [15] | [16] | [17] | [18] | [19] | [20]

O=C(O)COc1ccc(Cl)cc1Cl
active: [3] 27.7 µM
inactive: [1] | [2] | [4] | [5] | [6] | [7] | [8] | [9] | [10] | [11] | [12] | [13] | [14] | [15] | [16] | [17] | [18] | [20]

O=S1OCC2C(CO1)C1(Cl)C(Cl)=C(Cl)C2(Cl)C1(Cl)Cl (stereo not drawn)
active: [3] 50 µM | [5] 43.6 µM | [6] 60.4 µM | [7] 40.4 µM | [8] 79.7 µM | [10] 88.6 µM | [11] 50 µM | [15] 77.3 µM | [17] 42.2 µM | [19] 83.4 µM
inactive: [1] | [2] | [4] | [9] | [12] | [13] | [14] | [16] | [18] | [20]

CC(C)(C)C(O)C(Oc1ccc(Cl)cc1)n1cncn1 (stereo not drawn)
active: [5] 50 µM and 21.4 µM | [6] 12.8 µM and 14.6 µM and 18 µM | [7] 8.02 µM and 9.92 µM and 1.24 µM | [15] 21 µM and 32.8 µM and 21.6 µM | [17] 16 µM and 23.4 µM and 14.4 µM
inactive: [1] | [2] | [4] | [8] | [9] | [10] | [11] | [12] | [13] | [14] | [16] | [18] | [19] | [20]
